SKKanGAS inh: inhibitors of SKKanGAS S. pyogenes growth in kanamycin (SK-promoter or general growth effect). inhibition, % at 7.5 µM. BacTiter-Glo, 6 h. 1.3% of 300,000 active;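 active = mean replicate score, as percent of positive control median, at least 50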;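 note: strain carries kanamycin resistance gene driven by streptokinase promoter and grows in 40 µg/ml kanamycin; loss of luminescence reflects streptokinase promoter inhibition or plain growth inhibition; 0% = median of DMSO wells and 100% = positive control at its reference dose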
Mdm2-MdmX inh: inhibitors of human Mdm2/MdmX interaction; SaOS-2 split-luciferase Mdm2/MdmX complementation, luminescence; O15151+Q00987; inhibition, % at 8 µM; 3% of 330,000 active;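 active = inhibition of at least 50% at 8 µM in the primary screen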
Beta cell apopt: blocks beta cell apoptosis | AID 435005 | protection from apoptosis, % (concentration not given with the values) | 0.8% of 300,000 active | INS-1E cytokine-induced death, ATP luminescence, 48 h; percent of positive-control rescue, neutral wells zero;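 active = Every replicate reaches about 75%, or at least half do and their mean reaches it too, limit read from the data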;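 note: 0% = cytokine-treated negative control wells and 100% = positive control rescue; higher means more ATP so stronger rescue from cytokine killing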
MPTP block: blocks calcium-induced mitochondrial swelling; isolated mouse mitochondria, Ca2+ swelling absorbance, 30 min; 1.4% of 360,000 active; inhibition, % at 10 µM; AID 602449;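 active = inhibition of 50% or more, scaled per plate between neutral and stimulator controls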;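 note: 0% = DMSO wells given calcium and 100% = 1 mM EGTA wells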
GRIN3A LBD mod: modulates the human NR3A ligand-binding domain | Tm shift relative to glycine control, % at 25 µM | 2.5% of 340,000 active | NR3A LBD differential scanning fluorimetry, Tm shift; 0% = protein alone, 100% = glycine-bound protein | AID 1259313;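 active = melting temperature shift of at least 10% of the positive control shift, at one fixed dose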
CSC inhib: blocks cancer stem cells. cancer stem cell-like cells viability, luminescence. inhibition, % at 7.5 µM. 1.1% of 300,000 active; in the data active = inhibition above about 75%; tested in HMLE shEcad cells
Rh123 counter: membrane potential counter-screen of mitochondrial pore inhibitors | shares compounds with MPTP block | isolated mitochondria, Rhodamine 123 fluorescence | inhibition, % at 10 µM | 78% of 5,000 active | AID 624504; in the data active = inhibition above about 22%;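 note: 0% = DMSO vehicle and 100% = positive control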
MPTP swell DR: dose response confirmation of mitochondrial permeability transition pore inhibitors; shares compounds with MPTP block; isolated mitochondria swelling, absorbance; AID 651561; 58% of 780 active; IC50, µM; in the data active = IC50 below about 20 µM
MPTP cs DR: active in counter-screen for permeability transition pore inhibitors | 49% of 780 active | AID 651564 | isolated mitochondria counterscreen, fluorescence read-out | shares compounds with MPTP block | IC50, µM; in the data active = IC50 below about 80 µM
An asterisk follows results filed as active. An excerpt weighted towards active compounds, which were near 6.9% of everything screened.

What do the screens show for `CCOC(=O)c1sc(NC(=O)CSc2nc(-c3ccco3)cc(C(F)(F)F)n2)c(C(=O)OCC)c1C`?
MPTP block: 3; GRIN3A LBD mod: -1

How did Nc1nc2ccccc2cc1C(=O)NCCCCc1ccccc1 do in these assays?
MPTP block: 94*; Rh123 counter: 104*

How did N#Cc1c(N)nc2c(c1-c1ccncc1)CCCC2 do in these assays?
SKKanGAS inh: 9; Mdm2-MdmX inh: 15; Beta cell apopt: 3; MPTP block: 0; GRIN3A LBD mod: 1; CSC inhib: -28

Results for O=C(CSc1ccc(C(F)(F)F)cc1[N+](=O)[O-])Nc1ccc2ccccc2c1 ?
SKKanGAS inh: -2; Mdm2-MdmX inh: -13; Beta cell apopt: -1; MPTP block: 74*; GRIN3A LBD mod: 35*; CSC inhib: 9; Rh123 counter: 16; MPTP swell DR: >100; MPTP cs DR: >80

Results for CC1(C(=O)NS(=O)(=O)c2cccc(F)c2)CCN1C(=O)Cc1cccc2ccccc12 (centres undefined) ?
MPTP block: 1

What do the screens show for `Cc1ccc(CNC(=O)C2CCCN(S(=O)(=O)c3ccc(F)cc3)C2)cc1` (centres undefined)?
SKKanGAS inh: 1; Mdm2-MdmX inh: 11; Beta cell apopt: -10; MPTP block: 1; GRIN3A LBD mod: 1; CSC inhib: -18

Results for CC(=O)c1c(C)[nH]c(C(=O)OCC(=O)Nc2sc3c(c2C#N)CCC(C)C3)c1C (centres undefined) ?
SKKanGAS inh: 34; Mdm2-MdmX inh: 36; Beta cell apopt: 11; MPTP block: 105*; GRIN3A LBD mod: -2; CSC inhib: 9; Rh123 counter: 89*

What do the screens show for `COc1cccc(C(=O)c2ncc(C(F)(F)F)cc2Cl)c1`?
SKKanGAS inh: 3; Mdm2-MdmX inh: 2; Beta cell apopt: -2; MPTP block: -1; GRIN3A LBD mod: -1; CSC inhib: -10

What do the screens show for `O=C(O)c1ccc(Nc2nc3ccccc3nc2NS(=O)(=O)c2ccc(F)cc2)cc1`?
SKKanGAS inh: 11; Mdm2-MdmX inh: 40; Beta cell apopt: -5; MPTP block: 75*; GRIN3A LBD mod: 6; CSC inhib: 40; Rh123 counter: 70*

What do the screens show for `Cc1ccc(C(OCC(O)CNC(C)c2ccccc2)c2ccccc2)cc1` (centres undefined)?
SKKanGAS inh: 7; Mdm2-MdmX inh: 48; Beta cell apopt: 12; MPTP block: 80*; GRIN3A LBD mod: 5; CSC inhib: 14; Rh123 counter: -1; MPTP swell DR: 7.1*; MPTP cs DR: 23*

How did CCCN(CCC)CCCNC(=S)Nc1ccc2nc(N3CCN(C)CC3)cc(C)c2c1 do in these assays?
SKKanGAS inh: -10; Mdm2-MdmX inh: 38; Beta cell apopt: -2; MPTP block: 0; GRIN3A LBD mod: 0; CSC inhib: -2

What do the screens show for `CCCC(=O)NNC(=O)CCC(=O)NCc1ccccc1`?
SKKanGAS inh: -10; Mdm2-MdmX inh: 14; Beta cell apopt: -10; MPTP block: -2; GRIN3A LBD mod: 0; CSC inhib: -8

How did CN(C)CCNS(=O)(=O)c1ccc(N2CCN(c3ccc(F)cc3)CC2)c([N+](=O)[O-])c1 do in these assays?
SKKanGAS inh: 3; Mdm2-MdmX inh: 43; Beta cell apopt: 0; MPTP block: 50*; GRIN3A LBD mod: 0; CSC inhib: 12; Rh123 counter: -5; MPTP swell DR: 7.1*; MPTP cs DR: 20*

How did Cc1nn(-c2ccccc2)c(Cl)c1/C=N/NC(=O)c1ccccc1NS(=O)(=O)c1cccs1 do in these assays?
SKKanGAS inh: 26; Mdm2-MdmX inh: -5; Beta cell apopt: 14; MPTP block: 88*; GRIN3A LBD mod: 16*; CSC inhib: 37; Rh123 counter: 66*

Results for Cc1ccc2nc(C)c3c(c2c1)OC(C(C)(Cl)Br)C3 (centres undefined) ?
SKKanGAS inh: 6; Mdm2-MdmX inh: 10; Beta cell apopt: 7; MPTP block: 3; GRIN3A LBD mod: 3; CSC inhib: 0

Screens: PubChem, several laboratories
